High-throughput results as filed in PubChem.
IP6K1 inhibitor: blocks human inositol hexakisphosphate kinase 1; Q92551; IP6K1 kinase, ADP-Glo luminescence, 2 h; hits give low values; activity change, % (series mostly up to about 58 µM); actives 0.81% (n = 140,000); AID 1645851; in the data active = activity change below about -25%
Target sequence (Q92551 whole entry, looked up): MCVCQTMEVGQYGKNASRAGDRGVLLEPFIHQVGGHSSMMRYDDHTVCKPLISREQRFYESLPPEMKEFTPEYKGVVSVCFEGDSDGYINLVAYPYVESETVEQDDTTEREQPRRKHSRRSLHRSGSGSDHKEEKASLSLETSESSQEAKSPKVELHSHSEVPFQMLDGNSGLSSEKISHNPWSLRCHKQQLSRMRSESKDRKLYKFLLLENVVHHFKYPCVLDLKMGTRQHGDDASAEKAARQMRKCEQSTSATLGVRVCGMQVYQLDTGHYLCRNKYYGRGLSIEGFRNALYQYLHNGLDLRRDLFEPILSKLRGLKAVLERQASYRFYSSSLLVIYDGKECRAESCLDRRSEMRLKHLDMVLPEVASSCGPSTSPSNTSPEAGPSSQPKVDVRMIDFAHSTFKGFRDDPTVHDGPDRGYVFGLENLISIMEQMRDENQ
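ADP-Glo luminescence measures ADP made by human IP6K1 during a 2 h RT reaction with ATP/IP6 (mix at 1.3 mM/130 uM); top library doses 57.5 and 19.1 uM final.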
GPT2 inhibitor: blocks human glutamate pyruvate transaminase 2; Q8TD30; Recombinant GPT2, coupled pyruvate oxidase/HRP Amplex Red fluorescence; Potency, µM (top dose mostly 57.7 µM), actives largely listed as inhibitors; actives 0.25% (n = 100,000); AID 1671188; note: nearly all actives have a fitted effect of over 60% in size
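Fluorescence read-out: pyruvate from GPT2 turnover coupled to pyruvate oxidase, HRP and Amplex Red (0.2mM ThPP, 0.2U/mL PO and HRP, 50uM Amplex final). Substrates 250uM a-KG, 2mM L-alanine; enzyme 10ng/uL; 30 min RT.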
SNCA viab count: reduces viability of HEK-293 SNCA reporter cells | Potency, µM (series often up to 57.1 µM), hits mostly cytotoxic | HEK-293-SNCA-luc viability, GF-AFC fluorescence, 24 h | AID 1671193 | actives 0.12% (n = 150,000); note: nearly all actives have a fitted effect of over 30% in size
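HEK-293-SNCA-luc cells (1500/well) plated 24 h, then exposed 24 h to a dilution series; GF-AFC added 30 min at 37C, fluorescence 405/540 nm; normalised to medium-only and DMSO wells, Hill fit.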
SNCA expr inhib: inhibitors of alpha-synuclein (SNCA) gene expression. Potency, µM (doses to about 57.2 µM), hits mostly inhibitors. actives 0.17% (n = 140,000). HEK-293 SNCA-luciferase knock-in, luminescence, 24 h; note: nearly all actives have a fitted effect of over 45% in size
Numbers stand for hits; ! = not active in a repeat; [ ] = dose if it differs, or a comment. Sampled rows, rich in hits. Any-hit rate of the full collection: about 1%. Unless noted, calls come from the whole dose curve; as a rule, active = well fitted curve in the direction sought with a large enough effect; inconclusive = small, poorly fitted or top-dose-only effect, or another doubt; inactive = no such curve, though single readings can be large; an effect the other way counts as inactive or inconclusive.

Screening CC(C)(O)Cn1c(NC(=O)c2ccc(-c3cn[nH]c3)s2)nc2cc(CN3CCOCC3)ccc21 returned GPT2 inhibitor inactive, SNCA viab count inconclusive and SNCA expr inhib 3.4µM.
NC[C@@H]1O[C@H](c2ccccc2)Cc2c1ccc(O)c2O was read as GPT2 inhibitor 20µM, SNCA viab count inactive and SNCA expr inhib inactive.
`O=C(C1CCCN1[S+](=O)([O-])c1cccs1)N1CCC(c2nc3ccncc3[nH]2)CC1` (centres undefined) gave IP6K1 inhibitor inactive, GPT2 inhibitor inactive, SNCA viab count inactive and SNCA expr inhib inactive.
`C=CCN(CC=C)Cc1nnc2cc(-c3nc(-c4ccccc4)no3)ccn12` gave IP6K1 inhibitor inactive, GPT2 inhibitor inactive, SNCA viab count inactive and SNCA expr inhib inactive.
`Cc1ccc(/C=C/c2nc3ccccc3n2S(=O)(=O)c2cccc(Cl)c2)cc1` gave IP6K1 inhibitor -51, SNCA viab count inactive and SNCA expr inhib inconclusive.
For Oc1ccccc1CN1CCNc2cc(Nc3cccnc3)ncc2C1 the results were IP6K1 inhibitor inactive, GPT2 inhibitor inactive, SNCA viab count inactive and SNCA expr inhib inactive.
CN1CC(=O)N(C2CCCC2)Cc2c(NCCc3ccc(F)cc3)ncnc21 was read as IP6K1 inhibitor inactive, GPT2 inhibitor inconclusive, SNCA viab count inactive and SNCA expr inhib inactive.
COc1cccc(-c2ccc(C(=O)NCCN[S+](=O)([O-])c3ccccc3)cc2)c1 was read as IP6K1 inhibitor inactive.
Screening COc1ccccc1-c1cccc(CN2CCC(N[S+](=O)([O-])c3cccc(C(F)(F)F)c3)CC2)c1 returned IP6K1 inhibitor inactive.
Cc1ccc(C(=O)N(CCCN)C(c2nc3cc(Cl)ccc3c(=O)n2Cc2ccccc2)C(C)C)cc1 (centres undefined) was read as IP6K1 inhibitor inactive, GPT2 inhibitor inactive and SNCA viab count 30µM.
Screening C[C@@H]1CN(c2nc(-c3ccccc3)no2)CC[C@@]1(O)C1CCC1 returned IP6K1 inhibitor inactive, GPT2 inhibitor inactive, SNCA viab count inactive and SNCA expr inhib 14µM.
For O=C(NCC1CCCO1)c1cc(-c2ccccc2F)cc2c1OCCN2Cc1cccnc1 (centres undefined) the results were IP6K1 inhibitor inactive, GPT2 inhibitor inactive, SNCA viab count inactive and SNCA expr inhib inactive.
CC(C)NC[C@H](O)c1ccc(O)c(O)c1 was read as GPT2 inhibitor 3.5µM!, SNCA viab count inactive and SNCA expr inhib inactive.
Screening CNC(=O)c1cc(C2CC2)nc2c1c(C1CCCN(C(=O)Nc3ccccc3)C1)nn2C (centres undefined) returned IP6K1 inhibitor inactive.
`C[C@H](NCc1ccc2c(c1)nc(NC(=O)c1ccc(-c3cn[nH]c3)s1)n2CCc1ccccc1)C(C)(C)C` gave GPT2 inhibitor inactive, SNCA viab count inconclusive and SNCA expr inhib 6.8µM.
For CO[C@H]1C=CC=C(C)C(=O)NC2=CC(=O)C(NCCN(C)C)=C(C[C@@H](C)C[C@H](OC)[C@@H](O)[C@@H](C)C=C(C)[C@@H]1OC(N)=O)C2=O the results were GPT2 inhibitor 31µM, SNCA viab count inconclusive and SNCA expr inhib 0.054µM.
For COc1ccc(N2CC3CCC(C2)N3Cc2cccc(-c3cccnc3)c2)cc1 the results were IP6K1 inhibitor inactive, GPT2 inhibitor 6.3µM, SNCA viab count inactive and SNCA expr inhib inconclusive.
Screening CCC(C)NC(=O)c1cc(-c2cccc(OC)c2)nc2c1cnn2C (centres undefined) returned IP6K1 inhibitor inactive.
`C[C@@H]1CC[C@@]2(OC1)O[C@H]1C[C@H]3[C@@H]4CC[C@H]5C[C@@H](O)CC[C@]5(C)[C@H]4CC(=O)[C@]3(C)[C@H]1[C@@H]2C` gave IP6K1 inhibitor inactive, GPT2 inhibitor 2.2µM, SNCA viab count inactive[2.51 µM] and SNCA expr inhib inactive[2.29 µM].
For CC(C)[C@@](C)(O)[C@@H]1CN(c2nc(-c3[nH]nc4ncccc34)c(F)cc2Cl)CCN1 the results were IP6K1 inhibitor inactive, GPT2 inhibitor inactive and SNCA viab count 30µM.
For Cc1ccc(NC(=O)c2ccc(N(Cc3ccccc3)S(C)(=O)=O)cc2)cc1 the results were IP6K1 inhibitor inactive, SNCA viab count 2.8µM and SNCA expr inhib inactive.
CN(C)c1ccc(C(=O)N2CCc3cn(C)c4cccc(c34)C2)cc1 was read as IP6K1 inhibitor inactive, GPT2 inhibitor inactive, SNCA viab count inactive and SNCA expr inhib inactive.
Screening CC1CCN(CCNC(=O)c2ccc(Cn3c(SCc4ccccc4)nc4cccnc43)cc2)CC1 returned IP6K1 inhibitor inactive, SNCA viab count 10µM and SNCA expr inhib inactive.
Cc1nn(C(=O)c2ccccc2)c(C)c1Sc1ccc(Cl)cc1 was read as IP6K1 inhibitor inactive, SNCA viab count 20µM and SNCA expr inhib inconclusive.
Screening COc1ccc(C2C(=O)N(C3CCCCC3)CC(=O)N2CCC2=CCCCC2)cc1 (centres undefined) returned IP6K1 inhibitor inactive, SNCA viab count inconclusive and SNCA expr inhib 22µM.
